Common to all, as to assay: qHTS profiling for inhibitors of Plasmodium falciparum proliferation (AID 504749); also: nearly all actives have a fitted effect of over 60% in size
What all share (settings): P. falciparum in erythrocytes, SYBR Green DNA, 72 h; series mostly up to 28.7 µM
On the technique in general: In qHTS, concentration-response curves come from the screen itself.

One experiment has as its system AA1029. Put shortly:
(§1)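 SYBR Green fluorescence (ex 485 nm, em 535 nm) reports parasite DNA after 72 h compound exposure of infected red cells at 0.3% parasitemia, 2.5% hematocrit; signal normalized to 0.29 uM artemisinin and vehicle wells.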

The subject of a further experiment is AS120. Put shortly: as §1
In the next experiment the test system is ATS189. The method, boiled down:
as §1

In another experiment the test system is ATS95. Put shortly:
as §1

The next experiment deals with C2A. Put shortly: as §1
The subject of a further experiment is CP185. Put shortly: as §1
Another experiment deals with CP191. Put shortly:
as §1

The subject of another experiment is CP192. Put shortly: as §1
The test system of the next experiment is CP194. The method, boiled down: as §1
For another experiment, the system named is CP201. The method, boiled down:
as §1

Results filed as inconclusive are left out. Activity calls are given as the source filed them. Calls follow the shape of the dose curve; as a rule, active = well fitted inhibition curve with a large enough effect; inconclusive = small, poorly fitted or top-dose-only effect; inactive = flat fitted curve, though single readings scatter.
Potency is read from the fitted curve at half-maximal effect.

On to `O=c1[nH]c(=O)n(Cl)c(=O)n1Cl`, for which the Potency result with AA1029, in the experiment on AS120, with ATS189, in the experiment on ATS95, in the experiment with C2A and in the experiment with CP185 was “inactive” throughout. Further, the Potency result in the experiment on CP191, with CP192, with CP194 and in the experiment with CP201 was “inactive” each time.

Take `CC(=O)OC1CN2CCC1CC2` (stereo not given): the Potency entry in the experiment on AA1029, in the experiment on AS120, in the experiment with ATS189, in the experiment on ATS95, with C2A and in the experiment on CP185 was “inactive” throughout. Moreover, the Potency result in the experiment on CP191, in the experiment on CP192, in the experiment with CP194 and in the experiment on CP201 was “inactive” each time.

`O=c1[nH]cc(N(CCCl)CCCl)c(=O)[nH]1`: the Potency result with AA1029, with AS120, in the experiment on ATS189, with ATS95, in the experiment on C2A and in the experiment with CP185 was “inactive” in each case. Also, the Potency entry with CP191, in the experiment with CP192, in the experiment on CP194 and with CP201 was “inactive” throughout.

`ClC(Cl)(Cl)Cl`: the Potency entry in the experiment with AA1029, with AS120, in the experiment with ATS189, in the experiment on ATS95, in the experiment on C2A and with CP185 was “inactive” each time. Besides, the Potency entry with CP191, with CP192, in the experiment with CP194 and in the experiment on CP201 was “inactive” each time.

For `CCCCCCCCOC(=O)c1ccccc1C(=O)OCCCCCCCC`, the Potency result in the experiment with AA1029, in the experiment with AS120, with ATS189, in the experiment on ATS95, in the experiment on C2A and with CP185 was “inactive” in each case. Moreover, the Potency result with CP191, in the experiment with CP192, in the experiment with CP194 and in the experiment on CP201 was “inactive” each time.

On to `O=P(O)(O)C(Cl)(Cl)P(=O)(O)O`, for which the Potency entry in the experiment on AA1029, in the experiment on AS120, with ATS189, in the experiment on ATS95, with C2A and in the experiment with CP185 was “inactive” in each case. In addition, the Potency result in the experiment on CP191, in the experiment on CP192, in the experiment on CP194 and in the experiment on CP201 was “inactive” throughout.

With `CNC1(c2ccccc2Cl)CCCCC1=O` (stereo not given), the Potency result with AA1029, in the experiment on AS120, with ATS189, in the experiment on C2A, in the experiment on CP185 and with CP192 was “inactive” throughout. For the same compound, the Potency result in the experiment on CP201 is “inactive”.

Take `CCON=O`: the Potency result in the experiment on AA1029, in the experiment with AS120, in the experiment on ATS189, with ATS95, in the experiment with C2A and in the experiment with CP185 was “inactive” each time. The Potency result in the experiment with CP191, in the experiment with CP192, with CP194 and with CP201 was “inactive” each time.

On to `c1csc(C2(N3CCCCC3)CCCCC2)c1`, for which the Potency result with AA1029, in the experiment with AS120, in the experiment with ATS189, in the experiment with ATS95, with C2A and in the experiment with CP185 was “inactive” in each case. In addition, the Potency result with CP191, in the experiment with CP192, in the experiment on CP194 and in the experiment with CP201 was “inactive” throughout.

Consider `Clc1ccc(Cl)cc1`, for which the Potency result in the experiment on AA1029, with AS120, in the experiment with ATS189, with ATS95, with C2A and in the experiment on CP185 was “inactive” each time. Also, the Potency entry with CP191, with CP192, in the experiment with CP194 and with CP201 was “inactive” each time.

For the compound `N#CC1(N2CCCCC2)CCCCC1`, the Potency result in the experiment on AA1029, in the experiment with AS120, in the experiment on ATS189, in the experiment on ATS95, in the experiment with C2A and in the experiment with CP185 was “inactive” throughout. Besides, the Potency result with CP191, with CP192, in the experiment with CP194 and in the experiment on CP201 was “inactive” each time.

In the case of `Cc1sc2ccccc2c1CC1=NCCN1`, the Potency result in the experiment with AA1029, in the experiment with AS120, in the experiment with ATS189, in the experiment on ATS95, in the experiment with C2A and with CP185 was “inactive” throughout. The Potency entry with CP192, with CP194 and in the experiment on CP201 was “inactive” throughout.

As to `O[C@H]1[C@H]2[C@H](O)CCCN2C[C@H]1O`, the Potency entry in the experiment on AA1029, in the experiment on AS120, with ATS189, with ATS95, in the experiment with C2A and in the experiment with CP185 was “inactive” each time. Besides, the Potency entry with CP191, in the experiment with CP192, in the experiment with CP194 and with CP201 was “inactive” in each case.

With `CN1CCCC(=C(c2cccs2)c2cccs2)C1`, the Potency entry in the experiment on C2A, in the experiment with CP191, in the experiment on CP192 and in the experiment on CP201 was “inactive” each time.

As for `CCOc1ccc2c3c1O[C@H]1[C@@H](O)C=C[C@H]4[C@@H](C2)N(C)CC[C@@]341`, the Potency entry in the experiment with AA1029, in the experiment on AS120, in the experiment on ATS189, in the experiment with ATS95, with C2A and in the experiment on CP185 was “inactive” each time. Moreover, the Potency entry in the experiment on CP191, in the experiment on CP192 and with CP201 was “inactive” each time.

Take `CCC1(c2ccccc2)C(=O)NC(=O)NC1=O`: the Potency result in the experiment with AA1029, in the experiment on ATS189, with ATS95, in the experiment on C2A, in the experiment on CP185 and with CP191 was “inactive” each time. Further, the Potency result in the experiment with CP194 and in the experiment with CP201 was “inactive” throughout.

For `CCC1(C)CC(=O)NC(=O)C1`, the Potency entry in the experiment on AA1029, in the experiment on AS120, in the experiment with ATS189, with C2A, in the experiment with CP185 and in the experiment with CP191 was “inactive” each time. In addition, the Potency entry in the experiment on CP192, in the experiment with CP194 and in the experiment with CP201 was “inactive” throughout.

In the case of `c1ccc(C2(N3CCCC3)CCCCC2)cc1`, the Potency in the experiment on AA1029 is 11.2 µM (active); in the experiment with AS120, 11.2 µM (active); in the experiment with CP185 it was 12.6 µM (active); in the experiment with CP191 it was 11.2 µM (active). For the same compound, the Potency result with ATS189 and with C2A was “inactive” each time.

For the compound `O=C/C=C/c1ccccc1`, the Potency entry in the experiment with AA1029, in the experiment on AS120, in the experiment with ATS189, in the experiment on ATS95, with C2A and in the experiment on CP185 was “inactive” each time. Moreover, the Potency entry in the experiment with CP191, in the experiment with CP192, in the experiment with CP194 and with CP201 was “inactive” each time.

Take `C[CH2][Hg][S]c1ccccc1C(=O)O`: the Potency is 3.16 µM (active) in the experiment with AA1029; 3.16 µM (active) with AS120; 3.55 µM (active) in the experiment on ATS189; 2 µM (active) in the experiment with ATS95; 3.98 µM (active) in the experiment on C2A; 2 µM (active) with CP185. The Potency with CP191 is 3.55 µM (active); in the experiment on CP192, 4.78 µM (active); with CP194 it was 3.01 µM (active); in the experiment on CP201, 4.26 µM (active).

For `CCCC(=O)OC(C(Cl)(Cl)Cl)P(=O)(OC)OC` (stereo not given), the Potency result in the experiment on AA1029, in the experiment on AS120, in the experiment with ATS189, in the experiment with C2A, with CP185 and in the experiment with CP191 was “inactive” throughout. Moreover, the Potency result in the experiment with CP192, in the experiment with CP194 and in the experiment with CP201 was “inactive” in each case.

For the compound `O=c1c2ccccc2[se]n1-c1ccccc1`, the Potency entry in the experiment with AA1029, with ATS95, in the experiment on C2A, in the experiment with CP192 and with CP201 was “inactive” each time.

For the compound `CNC(=O)Oc1ccccc1C(=O)Nc1ccccc1`, the Potency entry in the experiment on C2A, in the experiment with CP185, in the experiment on CP192 and with CP201 was “inactive” each time.

Take `C[C@H]1CCC[C@H](O)CCCCCc2cc(O)cc(O)c2C(=O)O1`: the Potency entry in the experiment on ATS189, in the experiment on ATS95, in the experiment with C2A, in the experiment on CP185, in the experiment with CP192 and with CP201 was “inactive” throughout.

As to `CCOP(=O)(OCC)O/C(=C/Cl)c1ccc(Cl)cc1Cl`, the Potency result in the experiment with AA1029, with ATS189, in the experiment with ATS95, with C2A, in the experiment with CP191 and in the experiment on CP192 was “inactive” in each case. In the experiment with CP201, the Potency entry is “inactive”.

For `O=C(CS(=O)C(c1ccccc1)c1ccccc1)NO` (stereo not given), the Potency entry with AA1029, in the experiment with AS120, with ATS189, with ATS95, with C2A and with CP185 was “inactive” in each case. Also, the Potency entry in the experiment with CP191, in the experiment with CP192, in the experiment with CP194 and in the experiment with CP201 was “inactive” each time.

Turning to `CCC1(c2ccccc2)C(=O)NC(=O)N(C)C1=O` (stereo not given), the Potency entry in the experiment on AA1029, in the experiment with AS120, in the experiment on ATS95, in the experiment on C2A, with CP185 and with CP192 was “inactive” in each case. Moreover, the Potency entry in the experiment with CP194 and in the experiment on CP201 was “inactive” throughout.

Regarding `CCC1(c2ccccc2)C(=O)NC(=O)N(C(=O)c2ccccc2)C1=O` (stereo not given), the Potency entry in the experiment with AA1029, in the experiment on AS120, with ATS189, with ATS95, with C2A and in the experiment with CP185 was “inactive” each time. In addition, the Potency entry in the experiment with CP192, in the experiment with CP194 and with CP201 was “inactive” each time.

Values taken from PubChem BioAssay (NCATS).
